Source: PubChem BioAssay AID1578 (Sanford-Burnham Center for Chemical Genomics, 2009)
Among all 290,000 compounds or so, about 3,000 (1%) were called active. Rule as the data show it: active = inhibition mostly above about 36% (no sharp cut-off); inactive = mostly below about 34%. This excerpt belongs to a sample that is enriched for actives.

Test: inhibition of NOD1-driven NF-kB reporter – cell-based, luminescence, uHTS, primary screen (AID 1578);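 also: HEK-293T reporter cells stimulated with the NOD1 agonist gamma-tri-DAP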
Settings: NOD1-driven NF-kB luciferase reporter cells, at 4 µM, active compounds read high
With COCCn1c(C)cc(C(=O)CSc2nc(C)c(C)c(C)n2)c1C the inhibition was -5.4% (inactive).
For Cc1ccc(C(=O)CCNc2ccc(Cl)cc2)o1, the inhibition was -29.8% (inactive).
In the case of CCCCCCNc1c([N+](=O)[O-])c(=O)sc2ccccc12, the inhibition was 71% (active).
In the case of CCOC(=O)C1CCN(C(=O)Cn2cccc2C(=O)c2ccccc2)CC1, the inhibition was -13.4% (inactive).
In the case of Cc1ccc(C(=O)COC(=O)c2ccc(-c3cnc4ccccc4n3)cc2)cc1C, the inhibition was -22.2% (inactive).
With C=CCOc1ccc2ccccc2c1CNCCCN1CCOCC1 the inhibition was 10% (inactive).
With CCOC(=O)C1=C(CC)Nc2ccccc2N=C1NC(=O)CCNC(C)=O the inhibition was -28.2% (inactive).
For Cc1cc(C(=O)COC(=O)CN(C)S(=O)(=O)c2ccc(Cl)cc2)c(C)n1CC1CCCO1 (configuration not stated), the inhibition was -12.3% (inactive).
For CC(=O)Nc1ccc(NC2=Nc3ccccc3N3C2=Nc2c(c(C)nn2-c2ccccc2)C3c2ccccc2)cc1 (configuration not stated), the inhibition was 99% (active).
For CCNS(=O)(=O)c1ccc2c(c1)NCC2, the inhibition was -16.1% (inactive).
With Cc1nc([N+](=O)[O-])cn1CC(O)c1ccc(-c2ccccc2)cc1 (configuration not stated) the inhibition was -8.6% (inactive).
With CCOc1ccc2nc(SCC(=O)c3ccccc3)sc2c1 the inhibition was -38.9% (inactive).
With COc1ccc(-n2cc(CNC3CCOCC3)c(-c3cccc(F)c3)n2)cc1 the inhibition was 21.8% (inactive).
In the case of Cc1ccc2c(c1)[nH]c1c(N3CCN(Cc4ccc5c(c4)OCO5)CC3)ncnc12, the inhibition was 58.5% (inactive).
With CCCC(=O)Nc1nc2c(s1)COc1ccccc1-2 the inhibition was 48.7% (inactive).
In the case of O=C(Cn1ncc(Cl)c(Cl)c1=O)N1CCN(Cc2ccccc2)CC1, the inhibition was 84.9% (active).
In the case of Nc1c(Cl)ncnc1N/N=C/c1ccnc2ccccc12, the inhibition was 8.6% (inactive).
In the case of Nc1nc(Cl)nc(N(c2ccccc2)c2ccccc2)n1, the inhibition was -8.3% (inactive).
For COc1c(Cl)cc(-c2noc(C)c2C(=O)NCCc2ccc(C)cc2)cc1Cl, the inhibition was -10.2% (inactive).
For Cc1cc(NC(=O)/C=C/C(=O)N(c2ccccc2C)C(C(=O)NC2CCCC2)c2ccc(F)cc2)no1 (configuration not stated), the inhibition was 30.5% (inactive).
With CCCCCNC(=O)c1c[nH]c2ccc(S(=O)(=O)N3CCC4(CC3)OCCO4)cc2c1=O the inhibition was -39.2% (inactive).
With CSc1ccccc1NC(=O)C1=CC(c2cccs2)=NS(=O)(=O)N1C the inhibition was 3.3% (inactive).
In the case of O=C(CN1C(=O)/C(=C/c2ccccc2F)Sc2ccccc21)NCCCN1CCOCC1, the inhibition was -19.9% (inactive).
In the case of CCC(=O)c1c(OCc2ccccc2)ccc2c(C)cc(=O)oc12, the inhibition was 3.9% (inactive).
For COc1ccc(CCNC(=O)CSc2nnc(CNC(=O)c3ccccc3F)o2)cc1OC, the inhibition was -6.3% (inactive).
With CCOc1ccc(CN(C)C(=O)c2ccc3ccccc3n2)cc1 the inhibition was -22.9% (inactive).
In the case of COc1cc(SC)ccc1C(=O)Nc1nc(C)cs1, the inhibition was 91.9% (active).
With CCCOC(=O)c1cc(=O)[nH]c2ccccc12 the inhibition was -5.2% (inactive).
For Cc1cc(/C=C2\Sc3ccccc3N2C)cc(C)[n+]1CC1CCCO1 (configuration not stated), the inhibition was 56.7% (active).
With CCc1c(C)nc(Nc2nc(C)c3ccc(OC)cc3n2)[nH]c1=O the inhibition was -7.1% (inactive).
With S=c1sc2c(Cl)ncnc2n1-c1ccccc1 the inhibition was 69.8% (active).
With Cc1nn(CCc2nn[nH]n2)c2nc(C(F)(F)F)cc(C(F)(F)F)c12 the inhibition was -7.9% (inactive).
With CC(C)N(C(=O)CO/N=C/c1cccc([N+](=O)[O-])c1)C(C)C the inhibition was -4.4% (inactive).
For Cc1ccc(S(=O)(=O)C(CCC(=O)c2ccc(Cl)cc2)C(N)=O)cc1 (configuration not stated), the inhibition was 9.7% (inactive).
For COc1ccc(C(=O)CC(=O)Nc2ccc([N+](=O)[O-])cc2)cc1, the inhibition was -14.5% (inactive).
For Nc1cc(S(=O)(=O)c2ccc(O)c(N)c2)ccc1O, the inhibition was -4.4% (inactive).
For Fc1ccc2c(c1)C(c1ccncc1)=NNC(c1ccccc1)=N2, the inhibition was 16% (inactive).
In the case of CCN(CC)C(=O)CSc1nc(O)cc(=O)n1-c1ccccc1OC, the inhibition was -12.3% (inactive).
In the case of COc1ccc(C(=O)/C=C/C(=O)N(CC(=O)NC2CCCCC2)Cc2ccc(F)cc2)c(O)c1, the inhibition was 16.3% (inactive).
In the case of COc1cccc(C(=O)NCCCNC(=O)c2ccco2)c1, the inhibition was 9.1% (inactive).
In the case of Fc1ccc(OCc2nn[nH]n2)c(F)c1, the inhibition was -9.1% (inactive).
In the case of Cc1ccc(-c2nc3ccccc3n3nnnc23)cc1, the inhibition was -53.8% (inactive).
For O=S(=O)(CCSc1nc2ccccc2s1)c1nc2ccccc2s1, the inhibition was 99% (active).
In the case of O=C(O)c1cccc(Nc2ccnc(Nc3cccc(C(=O)O)c3)n2)c1, the inhibition was 38.5% (active).
With N#Cc1nc(COc2ccc(Cl)cc2Cl)oc1N1CCN(c2ccccc2)CC1 the inhibition was 21.8% (inactive).
For Cc1cc(O)c(C(=O)/C=C/c2ccc(C(C)C)cc2)c(=O)o1, the inhibition was 5.9% (inactive).
In the case of CCOC(=O)CSc1nc(N)c(C#N)cc1C#N, the inhibition was -40.2% (inactive).
In the case of Cc1nn(CCCC(=O)NC(C)c2ccccc2)c(=O)c2nn(-c3ccccc3)c(C)c12 (configuration not stated), the inhibition was -16.8% (inactive).
For CC(C)[C@H](NC(=O)C1CCN(S(=O)(=O)c2ccccc2)CC1)C(=O)NCc1ccccn1, the inhibition was -25.4% (inactive).
In the case of COc1ccc(Cl)cc1NC(=O)CSc1nc(C)cc(C)n1, the inhibition was -29.7% (inactive).
In the case of COc1ccccc1COC(=O)Nc1c(C)nn(C)c1Cl, the inhibition was 10.8% (inactive).
For CC(=O)c1ccccc1NC(=O)CCCNC(=O)c1ccc(Cl)cc1, the inhibition was 17.3% (inactive).
In the case of Cc1ccc(NCc2cccnc2)c(Br)c1, the inhibition was -14.3% (inactive).
For Cc1ccc(S(=O)(=O)Oc2ccc(/C=C(/NC(=O)c3ccccc3)C(=O)NCCCC(=O)O)cc2)cc1, the inhibition was -18.3% (inactive).
For C(=N\Nc1nc2ccccc2[nH]1)/c1c[nH]c2ccccc12, the inhibition was 34.5% (inactive).
For C/C(=N\NC(=O)c1cc2ccccc2cc1O)c1cccs1, the inhibition was 5.7% (inactive).
For CC(C)[C@H]1COC(NC2=N[C@@H](C(C)C)CO2)=N1, the inhibition was 75.5% (active).
In the case of COc1ncnc2c1oc1nc(C(C)C)c3c(c12)CC(C)(C)OC3, the inhibition was -12.3% (inactive).
For CCOC(=O)CNC(=O)CSc1nnc(NC(=O)c2ccccc2Cl)s1, the inhibition was -7.6% (inactive).
With COc1ccc(S(=O)(=O)N(C)C)cc1NC(=O)[C@H](Cc1ccccc1)N1C(=O)c2ccccc2C1=O the inhibition was 2% (inactive).
With CC1(C)Cc2c(sc(NC(=O)c3ccccc3)c2C(=O)O)CO1 the inhibition was -22.9% (inactive).
For OC1CCCN(CC(O)c2ccccc2)C1 (configuration not stated), the inhibition was -32.3% (inactive).
In the case of COc1ccccc1NC(=O)Cc1coc2cc(C)ccc12, the inhibition was -17.5% (inactive).
For O=S(=O)(O)c1nc2ccccc2n1Cc1ccccc1, the inhibition was 82.8% (active).
For O/N=C\c1ccc(-c2ccccc2)o1, the inhibition was 3.8% (inactive).
In the case of O=C(Nc1nc2ccc(S(=O)(=O)N3CCCC3)cc2s1)c1ccccn1, the inhibition was -16.1% (inactive).
With CCOC(=O)Cc1cc(=O)n2[nH]cc(-c3cccc(Br)c3)c2n1 the inhibition was 27.2% (inactive).
For Cc1ccc(CSc2nc3ccsc3c(=O)n2Cc2ccccn2)cc1, the inhibition was -0.8% (inactive).
In the case of COCCCNC(=S)Nc1ccccc1C, the inhibition was -13.2% (inactive).
For COc1ccc(NC(=S)c2ccncc2)cc1, the inhibition was -9.9% (inactive).
For CS(=O)(=O)N(CC(=O)N/N=C/c1ccc(OCC(=O)N2CCOCC2)cc1)c1ccccc1Cl, the inhibition was -22.8% (inactive).
With CN(C)c1ccc(NC(=O)C(=O)C2C(=O)Nc3ccccc32)cc1 (configuration not stated) the inhibition was -9.3% (inactive).
For CCc1nc(CN2CCN(c3ccc(C(F)(F)F)cn3)CC2)c(C)[nH]1, the inhibition was -4.8% (inactive).
With CN(C)C(=O)c1ccc(NS(=O)(=O)c2ccc3c(c2)OCCO3)cc1 the inhibition was -34.8% (inactive).
In the case of CCN(CC)S(=O)(=O)c1ccc(N=Cc2c(C)c(C#N)c(=O)n(C)c2O)cc1, the inhibition was -9.8% (inactive).
For Nc1ncnc(NC2CCS(=O)(=O)C2)c1[N+](=O)[O-] (configuration not stated), the inhibition was 11.8% (inactive).
In the case of COc1ccc(Cl)cc1NC(=S)NCCc1c[nH]c2ccccc12, the inhibition was -12.7% (inactive).
In the case of COCCNC(=O)[C@@]1(C)C=C[C@@H](Cc2ccccc2)N1C(=O)c1ccccc1, the inhibition was -45.4% (inactive).
With COc1ccc(CNC(=O)CCC(=O)N2CC(C)Oc3ccccc32)cc1 (configuration not stated) the inhibition was -16.3% (inactive).
With O=C(Nc1cccc([N+](=O)[O-])c1)Nc1cccc([N+](=O)[O-])c1 the inhibition was -8.2% (inactive).
For CSc1nc2ccc(NC(=O)c3ccco3)cc2s1, the inhibition was -41.5% (inactive).
For CCCCCCCn1c2c(c(=N)c3ccccc31)CCC2, the inhibition was 77.4% (active).
For O=C(NC(=S)NCCO)c1sc2ccccc2c1Cl, the inhibition was -51.4% (inactive).
For Cc1[nH]c2ccccc2c1C(=O)/C=C/c1ccccc1Cl, the inhibition was -24.5% (inactive).
In the case of COc1ccc(-c2nc(C)ncc2-c2ccc(Cl)cc2)c(O)c1, the inhibition was 5.6% (inactive).
With CCCCN=Cc1c(C)[nH]n(-c2ccccc2)c1=S the inhibition was 0.8% (inactive).
With O=C(NCc1ccco1)C12CN(Cc3ccccc3)CC1C(c1ccc([N+](=O)[O-])cc1)=NO2 (configuration not stated) the inhibition was 10.3% (inactive).
With Cc1nc2ccccn2c1C(=O)N=Nc1c(O)[nH]c2ccccc12 the inhibition was 11.6% (inactive).
With Cc1nc2sc(C(=O)c3ccccc3)c(N)c2c(C)c1C the inhibition was 27.9% (inactive).
For COc1cc(OC)cc(C(=O)Nc2ccc(S(=O)(=O)N3CCOCC3)cc2)c1, the inhibition was -9.3% (inactive).
In the case of Nc1ccc(S(=O)(=O)c2ccc(Cl)cc2)cc1, the inhibition was 4% (inactive).
With COc1ccc(/C=C2/SC(=S)N(CCCC(=O)Nc3ccccc3C(=O)O)C2=O)cc1 the inhibition was 34.1% (inactive).
In the case of COC(=O)Cc1ccc(NC(=O)c2ccc(C(C)(C)C)cc2)cc1, the inhibition was 88.2% (active).
For COC(=O)N[C@H](CC(C)=O)c1cccc(C(F)(F)F)c1, the inhibition was -18.1% (inactive).
In the case of N[C@@H](Cc1cc(I)c(Oc2ccc(O)c(I)c2)c(I)c1)C(=O)O, the inhibition was 14.2% (inactive).
With CCC(=O)N1c2ccc(S(=O)(=O)N3CCN(c4ccccc4Cl)CC3)cc2CC1C (configuration not stated) the inhibition was 8.1% (inactive).
With C=CCn1c(C)cc(C2=NNC(=NCC)SC2)c1C the inhibition was 103% (active).
